Reference: the GenesisPotency data set
In all, about 290,000 compounds went through this assay and about 3,000 (1%) were called active. No stated cut-off is given here; in the data, active means inhibition mostly above about 36% (no sharp cut-off); inactive means mostly below about 34%. This excerpt belongs to a sample that is enriched for actives.

Each compound was assayed against T1, Nucleotide-binding oligomerization domain-containing protein 1, Homo sapiens (UniProt Q9Y239) (assay: NOD1 signaling inhibitors, primary screen, cell-based, luminescence, uHTS (AID 1578)).
T1 sequence (whole entry): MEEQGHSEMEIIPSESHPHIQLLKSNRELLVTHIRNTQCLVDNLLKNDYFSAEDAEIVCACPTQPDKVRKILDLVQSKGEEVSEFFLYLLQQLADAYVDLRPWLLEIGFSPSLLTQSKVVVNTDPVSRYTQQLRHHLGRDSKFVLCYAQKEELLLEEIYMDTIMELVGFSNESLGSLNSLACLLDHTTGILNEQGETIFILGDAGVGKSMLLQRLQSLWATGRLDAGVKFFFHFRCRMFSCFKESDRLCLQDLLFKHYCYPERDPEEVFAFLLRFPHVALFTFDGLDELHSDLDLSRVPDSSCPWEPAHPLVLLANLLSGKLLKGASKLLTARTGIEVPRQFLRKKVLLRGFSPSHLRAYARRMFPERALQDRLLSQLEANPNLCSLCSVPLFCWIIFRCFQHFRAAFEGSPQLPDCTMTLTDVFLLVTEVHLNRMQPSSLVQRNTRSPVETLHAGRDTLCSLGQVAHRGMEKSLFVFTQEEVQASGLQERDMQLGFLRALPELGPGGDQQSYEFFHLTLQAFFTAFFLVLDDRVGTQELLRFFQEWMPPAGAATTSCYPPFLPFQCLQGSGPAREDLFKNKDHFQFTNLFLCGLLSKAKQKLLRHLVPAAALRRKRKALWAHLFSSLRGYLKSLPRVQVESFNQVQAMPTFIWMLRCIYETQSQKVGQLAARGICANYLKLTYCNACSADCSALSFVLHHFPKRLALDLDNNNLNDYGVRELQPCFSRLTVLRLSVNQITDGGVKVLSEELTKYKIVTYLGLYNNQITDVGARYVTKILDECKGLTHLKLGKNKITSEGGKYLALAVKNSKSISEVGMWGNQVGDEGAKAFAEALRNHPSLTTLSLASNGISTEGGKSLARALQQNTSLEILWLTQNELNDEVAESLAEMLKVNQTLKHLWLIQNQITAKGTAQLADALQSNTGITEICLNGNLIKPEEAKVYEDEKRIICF

outcome, active:
Cc1cccc(NC(=S)N/N=C/c2ccc([N+](=O)[O-])s2)c1
CCCCn1c(SCC(=O)Nc2nnc(CC)s2)nc2c1c(=O)n(C)c(=O)n2C
Oc1c(I)cc(Cl)c2cccnc12
CCOC(=O)c1sc(NC(=O)CSc2n[nH]c(-c3ccccc3)n2)c(C#N)c1C
Cn1cc([N+](=O)[O-])c(C(=O)Nc2nc(-c3ccc(Cl)cc3)cs2)n1
O=C(Oc1c(-c2ccccc2)c(=O)n2c3c(cccc13)CC2)c1ccccc1
Cc1ccc2nc(-c3ccc4c(c3)OCCO4)cn2c1
O=C(Oc1c(-c2ccccc2)c(=O)n2c3c(cccc13)CC2)c1ccc(Cl)cc1
CCCCCCc1cc2cc(S(=O)(=O)c3ccc(Cl)cc3)c(=O)oc2cc1O
O=C(N/N=C/c1ccccn1)c1cc(-c2ccc(Cl)cc2)nc2ccccc12
O=C(Nc1nccs1)c1sc2cc(Cl)ccc2c1Cl
Br.O=[N+]([O-])c1ccc(N/N=C/c2sc(N3CCOCC3)nc2-c2ccccc2)c(S(=O)(=O)Nc2ccc(Cl)cc2)c1
CC(=C/c1ccccc1)/C=N/n1c(-c2ccncc2)n[nH]c1=S
CC(=O)N1CCCc2cc(S(=O)(=O)N3CCCC(C(=O)N4CCN(c5cccc(Cl)c5)CC4)C3)ccc21 (stereo unspecified)
Cc1ccc2[nH]c3c(N4CCN(Cc5ccccc5)CC4)ncnc3c2c1
O=C(Nc1nnc(SCc2ccc(F)cc2)s1)c1ccccn1
COc1ccc2cc3c(N)nn(C(=O)c4cccc(F)c4)c3nc2c1
Cc1ccc(Nc2cc(C)nn2-c2nc(C)cc(=O)[nH]2)cc1
O=C(Nc1ccc(S(=O)(=O)Nc2ccc(F)cc2)cc1)c1ccc(CN2CCOCC2)cc1
O=C(COC(=O)c1ccccc1C(=O)c1ccc(Cl)c([N+](=O)[O-])c1)NC1CC1
COc1ccc(NC(=O)/C(Cl)=C(/Cl)S(=O)Cc2ccc(C)cc2)cn1 (stereo unspecified)
Cc1cccc(-c2nnc(NC(=O)c3ccc(Cl)cc3)o2)c1
N#CCCS(=O)(=O)c1nnnn1-c1ccccc1
OCCCNc1cc(-c2ccnc(Nc3cccc(Cl)c3)n2)ccn1
C=CS(=O)(=O)c1ccc(Oc2ccc(S(=O)(=O)C=C)cc2)cc1
CN(c1ccccc1)S(=O)(=O)c1ccc(NC(=O)c2nc(S(C)(=O)=O)ncc2Cl)cc1
O=C(Nc1nc(-c2ccccn2)cs1)c1cc(Cl)ccc1[N+](=O)[O-]
COc1cc(/C=C/C(=O)c2ccc(NS(=O)(=O)c3ccc(C)cc3)cc2)cc(OC)c1O
Cn1cnnc1Sc1ccc(/C=C/C(=O)c2ccc(O)cc2)cc1[N+](=O)[O-]
COCCOC(=O)c1[nH]c2c(c1C)C(=O)CC(c1cc(OC)c(OC)c(OC)c1)C2 (stereo unspecified)
Cc1cc(Cl)c(S(=O)(=O)N2CCCCCC2)cc1OCC(=O)NC1CCCCC1
CCOC(=O)CC1CCCCN1C(=O)c1cc(COc2cccc3cnccc23)on1 (stereo unspecified)
CN(C)S(=O)(=O)c1cccc(NC(=O)CSc2cccc3cccnc23)c1
O=C(NC1CCCCC1)N1CCN(c2nc(-c3ccccc3)cs2)CC1
COC(=O)c1cccc2c1-c1ccccc1/C2=N/O
Cc1c(C)n(Cc2ccccc2)c2ncnc(Cl)c12
COc1ccccc1N1CCN(C(=O)C2CCCN(S(=O)(=O)c3ccc4c(c3)oc(=O)n4C)C2)CC1 (stereo unspecified)
CC(=O)NC(=C(Cl)Cl)S(=O)(=O)c1ccccc1
COc1ccc(OC)c(CCNC(=O)C(C)n2nc(C)c3c(C)n(-c4ccc(C)cc4)nc3c2=O)c1 (stereo unspecified)
O=C(c1ccc(S(=O)(=O)c2cccc(Cl)c2)c([N+](=O)[O-])c1)N1CCN(Cc2ccccc2)CC1
CCOc1cccc(-c2c(C(=O)N/N=C(\C)c3ccccn3)nnn2-c2nonc2N)c1
CCN(CC)S(=O)(=O)c1cccc(NC(=O)Nc2cccc(C(F)(F)F)c2)c1
Cc1c(CCC(=O)O)c(=O)oc2cc3oc4c(c3cc12)CCCC4
CCOc1ccc2c(c1)C(=NNC(=O)c1ccncc1)c1cc(OCC)ccc1-2
CCc1nnc(NC(=O)c2nc(S(=O)(=O)Cc3ccc(C)cc3)ncc2Cl)s1
Cc1ccc(NC(=O)c2ccccc2NS(=O)(=O)c2ccc(Cl)s2)cc1
COc1ccccc1-c1nnc(SCC(=O)Nc2nc(-c3ccccc3)cs2)n1C
Cc1ccc(-c2csc3ncnc(Sc4nnc(CN5CCCCCC5=O)o4)c23)cc1
C=CCn1c(SCC(=O)Nc2sccc2C(N)=O)nc2sc(CC)cc2c1=O
O=C(Nc1ccc(F)cc1)c1ccc(CN2CCc3ccccc3C2)cc1
O=C(NCc1ccccc1)c1sc(=S)n2c1[nH]c(=O)c1ccccc12
